A selection: hits, their analogues and other compounds. The true share with any hit is near 27%.
CYP2C19 inhib – blockers of cytochrome P450 2C19 activity – biochemical, luminescence, ADME assay, primary screen; inhibition, % at 5 µM; P33261; actives 21% (n = 96,000); CYP2C19 Supersomes, luciferin-H EGE luminescence, 30 min;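 active = CYP2C19 inhibition above a set limit at 5 µM in the primary screen, cut at about 50% in these data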;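 also: plate controls were negative control wells for no effect and 2.5 mM tranylcypromine positive control for full effect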
CYP2C9 activ – human CYP2C9 activators, primary screen, biochemical, luminescence; recombinant CYP2C9, luciferin-H conversion; stronger effect = higher value; factor 1 = untreated enzyme, 0 = blocked; actives 1.4% (n = 96,000); activation factor at 5 µM; Cytochrome P450 2C9 (Homo sapiens), P11712;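 active = activation factor of 2 or more for CYP2C9 at a 5 µM dose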;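 also: 0 = sulfaphenazole-blocked wells and 1 = vehicle-only wells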
Target sequence (P11712 whole entry, looked up): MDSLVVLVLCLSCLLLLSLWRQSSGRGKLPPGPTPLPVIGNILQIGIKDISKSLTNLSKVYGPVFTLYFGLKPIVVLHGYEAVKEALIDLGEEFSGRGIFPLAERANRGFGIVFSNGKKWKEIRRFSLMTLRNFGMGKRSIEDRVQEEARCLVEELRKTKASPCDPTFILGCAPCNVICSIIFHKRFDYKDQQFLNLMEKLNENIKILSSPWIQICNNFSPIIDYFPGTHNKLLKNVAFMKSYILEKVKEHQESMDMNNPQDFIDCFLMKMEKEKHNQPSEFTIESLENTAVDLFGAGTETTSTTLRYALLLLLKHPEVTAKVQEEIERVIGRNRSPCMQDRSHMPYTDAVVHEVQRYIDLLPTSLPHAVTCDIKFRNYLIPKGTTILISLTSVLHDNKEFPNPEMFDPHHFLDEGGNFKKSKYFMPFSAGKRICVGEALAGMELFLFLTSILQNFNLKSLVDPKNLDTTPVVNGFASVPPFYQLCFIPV
CYP2C9 inhib – blockers of cytochrome P450 2C9 activity – biochemical, luminescence, ADME assay, primary screen; actives 20% (n = 96,000); CYP2C9 Supersomes, luciferin-H conversion; P11712; AID 777, 2007; inhibition, % at 5 µM;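 active = blocking of liver enzyme CYP2C9 beyond about 50% at 5 µM, limit read from the data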
sEH inh – soluble epoxide hydrolase inhibitors, primary screen, biochemical, human sEH; AID 707, 2007; actives 0.34% (n = 91,000); inhibition, % at 2 µM; recombinant human sEH enzymatic activity assay; in the data active = inhibition above about 80%
CYP2C19 activ – human CYP2C19 activators, primary screen, biochemical, luminescence. Cytochrome P450 2C19 (Homo sapiens), P33261. recombinant CYP2C19, luciferin-H EGE luminescence; stronger effect = higher value; 0 = fully inhibited enzyme, 1 = untreated enzyme. activation factor at 5 µM. 96,000 tested, under 10 active;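 active = activation factor of at least 2 at 5 µM in the primary screen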;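 also: 0 = wells with 2.5 mM tranylcypromine and 1 = vehicle-only wells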
sEH act – soluble epoxide hydrolase activators, primary screen, biochemical, human sEH; actives 0.04% (n = 91,000); purified human sEH enzymatic activity, activator screen; AID 717, 2007; activation, % at 2 µM; Bifunctional epoxide hydrolase 2 (Homo sapiens), P34913; in the data active = activation above about 37%
* marks the source's active call; other numbers are inactive results.

`CCC(C)(C)NC(=O)C(c1cccnc1)N(CCOC)C(=O)Cn1nnc2ccccc21` (stereo unspecified) gave CYP2C19 inhib 8, CYP2C9 activ 0.9, CYP2C9 inhib 5, sEH inh -11, CYP2C19 activ 0.9 and sEH act 12.
CCOc1cccc(C(=O)Nc2ccccc2N2CCN(C(=O)C(C)C)CC2)c1 was read as CYP2C19 inhib 77*, CYP2C9 activ 0.1, CYP2C9 inhib 94*, sEH inh -7, CYP2C19 activ 0.2 and sEH act 9.
Screening COc1ccc(/C=C/C(=O)c2ccccc2O)cc1CN1CCOCC1 returned CYP2C19 inhib 58*, CYP2C9 activ 0.6, CYP2C9 inhib 44, sEH inh 2, CYP2C19 activ 0.4 and sEH act -1.
Screening CCCCNC(=O)Cn1c(=O)oc2cc(S(=O)(=O)N3CC(C)CC(C)C3)ccc21 (stereo unspecified) returned CYP2C19 inhib 12, CYP2C9 activ 0.4, CYP2C9 inhib 57*, sEH inh 5, CYP2C19 activ 0.9 and sEH act -6.
For Fc1ccc(-c2cnc[nH]2)cc1 the results were CYP2C19 inhib 55*, CYP2C9 activ 0.2, CYP2C9 inhib 76*, sEH inh 5, CYP2C19 activ 0.5 and sEH act -3.
Screening Cc1cccc(OCCCSc2nc3ccccc3[nH]2)c1 returned CYP2C19 inhib 77*, CYP2C9 activ 1, CYP2C9 inhib 2, sEH inh 8, CYP2C19 activ 0.2 and sEH act -8.
For O=C(NCCO)c1cc2ccccc2c(=O)s1 the results were CYP2C19 inhib -10, CYP2C9 activ 1.1, CYP2C9 inhib -10, sEH inh -8, CYP2C19 activ 1.1 and sEH act 8.
For Cc1cccc(-n2c(Cn3nc(C)c([N+](=O)[O-])c3C)n[nH]c2=S)c1 the results were CYP2C19 inhib 7, CYP2C9 activ 1, CYP2C9 inhib -3, sEH inh -2, CYP2C19 activ 0.9 and sEH act 3.
COc1ccc(OCCOCCN2CCc3ccccc3C2)cc1 was read as CYP2C19 inhib 59*, CYP2C9 activ 0.9, CYP2C9 inhib 7, sEH inh 2, CYP2C19 activ 0.4 and sEH act 0.
`S=C(NCc1ccccc1)NCc1ccccc1` gave CYP2C19 inhib 90*, CYP2C9 activ 1.1, CYP2C9 inhib -12, sEH inh 2, CYP2C19 activ 0.1 and sEH act 0.
For Clc1ccccc1CSc1snnc1-c1ccccc1 the results were CYP2C19 inhib -2, CYP2C9 activ 1.6, CYP2C9 inhib -57, sEH inh -2, CYP2C19 activ 1 and sEH act 5.
Cc1cnc(SCCc2ccncc2)nc1C was read as CYP2C19 inhib 76*, CYP2C9 activ 0.6, CYP2C9 inhib 45 and CYP2C19 activ 0.2.
Screening CN(C)c1ccc(NC(=O)Cn2cc3c(n2)CCCC3)cc1 returned CYP2C19 inhib 92*, CYP2C9 activ 1.1, CYP2C9 inhib -11 and CYP2C19 activ 0.1.
For O=C(Nc1cccc(O)c1)c1cc(S(=O)(=O)N2CCCC2)ccc1Cl the results were CYP2C19 inhib 46, CYP2C9 activ 0.2, CYP2C9 inhib 82*, sEH inh 16, CYP2C19 activ 0.5 and sEH act -14.
`O=C(Nc1ccc(Cl)cc1Cl)C1CCC(=O)N1Cc1ccccc1Cl` (stereo unspecified) gave CYP2C19 inhib 51*, CYP2C9 activ 0.7, CYP2C9 inhib 33, sEH inh 5, CYP2C19 activ 0.5 and sEH act -5.
`CCOC(=O)c1sc(NC(=O)CSc2ccccn2)c(C#N)c1C` gave CYP2C19 inhib -12, CYP2C9 activ 1.1, CYP2C9 inhib -8, sEH inh -12, CYP2C19 activ 1.1 and sEH act 17.
For Cc1cccc(OCC(=O)N/N=C\c2cc3c(cc2[N+](=O)[O-])OCO3)c1C the results were CYP2C19 inhib 19, CYP2C9 activ 0.5, CYP2C9 inhib 48, sEH inh 74, CYP2C19 activ 0.8 and sEH act -73.
Cc1ccc(C)c(OCC(=O)Nc2nonc2NC(=O)COc2cc(C)ccc2C)c1 was read as CYP2C19 inhib 15, CYP2C9 activ 0.2, CYP2C9 inhib 77*, sEH inh 4, CYP2C19 activ 0.8 and sEH act -4.
COc1ccc(-c2csc(N(CCc3ccccc3)C(=O)COc3ccccc3)n2)cc1 was read as CYP2C19 inhib 20, CYP2C9 activ 0.1, CYP2C9 inhib 92*, sEH inh -4, CYP2C19 activ 0.8 and sEH act 5.
For N#CCCN1CCN(Cn2c3ccccc3c3ccccc32)CC1 the results were CYP2C19 inhib 40, CYP2C9 activ 1.2, CYP2C9 inhib -20 and CYP2C19 activ 0.6.
For O=C(Nc1nc(-c2ccc(Cl)cc2)cs1)c1cccnc1 the results were CYP2C19 inhib 61*, CYP2C9 activ 0.6, CYP2C9 inhib 40, sEH inh -24, CYP2C19 activ 0.4 and sEH act 27.
COC(=O)c1nn(-c2ccccc2)ccc1=O was read as CYP2C19 inhib 5, CYP2C9 activ 1, CYP2C9 inhib 5, sEH inh 10, CYP2C19 activ 0.9 and sEH act -11.
Screening Cc1cc(C)c2nc(N3CCCN(C(=O)c4cnccn4)CC3)c(C#N)cc2c1 returned CYP2C19 inhib 36, CYP2C9 activ 0.7, CYP2C9 inhib 32, sEH inh 8, CYP2C19 activ 0.6 and sEH act -10.
Nn1c(SC/C=C/c2ccccc2)nnc1-c1cccnc1 was read as CYP2C19 inhib -12, CYP2C9 activ 1.2, CYP2C9 inhib -19, sEH inh -9, CYP2C19 activ 1.1 and sEH act 8.
`O=C(CCC(=O)N1CCN(C2CCCCC2)CC1)Nc1nnc(C(F)(F)F)s1` gave CYP2C19 inhib 8, CYP2C9 activ 0.6, CYP2C9 inhib 38, sEH inh -9, CYP2C19 activ 0.9 and sEH act 11.
For C=C(C)Cn1c(SCC#N)nc2ccccc2c1=O the results were CYP2C19 inhib 47, CYP2C9 activ 0.6, CYP2C9 inhib 45, sEH inh 0, CYP2C19 activ 0.5 and sEH act 2.

Source: PubChem (several laboratories)
